Screening data (PubChem BioAssay)
This is one part of a sample in which hits are shown more often than they occur.
aSyn 5UTR act: Activators via SNCA 5'UTR binding, MLPCN; AID 1814, 2009; 300,000 compounds, 7.1% hits; activity score, % (tested at 7.5 µM), hits read low; alpha-synuclein 5'UTR reporter, activators screen; in the data active means activity score below about -60%
* hit, by the source's call.

For CC(=O)c1sc2nc(-c3cccs3)ccc2c1N the results were aSyn 5UTR act -272*.
CC(C)(C)c1ccc(CN2C3=NCCCN3c3ccccc32)cc1 was read as aSyn 5UTR act -62*.
For NC(N)=NC(=S)Nc1ccc(Cl)cc1 the results were aSyn 5UTR act -106*.
Screening Cc1ccc(/C=C2/C(=O)ON=C2c2ccccc2)o1 returned aSyn 5UTR act -66*.
`CCc1cc(C(c2ccc(OC)c(OC)c2)N2CCOCC2)c(NC(=O)c2ccccc2)s1` (stereo not drawn) gave aSyn 5UTR act -62*.
For N/C(=N\OC(=O)c1cccs1)c1cccnc1 the results were aSyn 5UTR act -92*.
`Brc1cccc(OCCSc2ncccn2)c1` gave aSyn 5UTR act -69*.
For S=c1[nH]nc(C2CCCCC2)n1/N=C/C(Cl)=C\c1ccccc1 the results were aSyn 5UTR act -75*.
